Compound: Nc1ncnc2c1ncn2[C@@H]1O[C@H](COP(=O)(O)OP(=O)(O)OP(=O)(O)O)[C@@H](O)[C@H]1O [adenosine 5'-triphosphate]
Test: log2 fold change of tryptic peptide abundance, ligand vs vehicle (limited proteolysis) (log2 ratio); higher = more trypsin-susceptible (destabilized)
Conditions: ligand concentration: 5 mM; sample: E. coli desalted lysate; replicate design: treated before aliquoting
Description: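 HT-PELSA: desalted E. coli K-12 BW25113 lysate (with 12 mM MgCl2) incubated with 5 mM ATP (pH 7) or water for 30 min at 25 C, then a 4 min trypsin pulse at 22 C. Peptides were quantified by DIA-MS (4 replicates). Value is the peptide log2 fold change (treated/control); negative = stabilized. Scale: negative = ligand-stabilized region.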
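Also: lysate desalted by size exclusion to strip endogenous ATP, peptide intensities built from DIA-NN precursor signals, and peptides missing any value discarded before comparison.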

Target	log2 fold change
UniProt P03841 (peptide sequence: STFISSVKGKG, peptide start residue: 296)	0.922
UniProt P0DMC5 (peptide sequence: FTDTGCIVLHVR, peptide start residue: 600)	-1.13
UniProt P23857 (peptide sequence: ERIATAVPDKNDTVK, peptide start residue: 50)	0.323
UniProt P0AEC3 (peptide sequence: FTQQGQVTVR, peptide start residue: 413)	-2.53
UniProt P45541 (peptide sequence: TGMFTCGHQR, peptide start residue: 3)	-1.14
UniProt P23837 (peptide sequence: EITEQYEGK, peptide start residue: 451)	-1.72
UniProt P77499 (peptide sequence: SVNVGFSGGEK, peptide start residue: 141)	-0.896
UniProt P09053 (peptide sequence: ILAEEIERAWAESH, peptide start residue: 404)	-0.817
UniProt P00968 (peptide sequence: AQLGSNSTMKKHGR, peptide start residue: 931)	0.849
UniProt P75767 (peptide sequence: VLSSLSSLGSR, peptide start residue: 24)	-1.19
UniProt P32053 (peptide sequence: AFEKPQKK, peptide start residue: 202)	-0.721
